The full ranking holds about 39,000 sequences; the median of “fluorescence intensity (a.u.)” is about 4,300, and the highest 2% start at about 39,000. Many of the other results were omitted from the sample, so the highest values are more common in it than they were.

The target of this assay is T1, OsSMF1 (Oryza sativa, UniProt Q6ZLB0 1-436).
T1 sequence: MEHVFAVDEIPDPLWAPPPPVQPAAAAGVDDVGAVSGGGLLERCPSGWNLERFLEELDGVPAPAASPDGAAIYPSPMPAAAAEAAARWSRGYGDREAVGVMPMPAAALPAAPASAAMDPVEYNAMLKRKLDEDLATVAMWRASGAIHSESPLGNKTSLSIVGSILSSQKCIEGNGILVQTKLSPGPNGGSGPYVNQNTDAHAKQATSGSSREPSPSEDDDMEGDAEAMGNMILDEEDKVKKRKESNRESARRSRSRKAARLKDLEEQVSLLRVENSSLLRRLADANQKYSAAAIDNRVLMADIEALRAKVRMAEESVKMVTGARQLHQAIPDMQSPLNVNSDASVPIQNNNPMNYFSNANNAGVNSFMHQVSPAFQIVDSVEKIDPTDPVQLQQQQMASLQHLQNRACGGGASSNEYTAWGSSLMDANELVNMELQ
Description: protein-binding microarray (RPBM); PBS, 2% BSA, 51.3 ng/ul salmon testes DNA, 50 uM zinc acetate, 200 nM TF, 25 C, 1 h; high values mean tight binding. As to conditions: protein: recombinant; tags: N-terminal polyhistidine and DsRed monomer fusion (pET32a); chain copies: 2; label: CyDye5-dUTP incorporated in the synthesized complementary strand; 3' TTTTT single-stranded linker to array surface; dsDNA, one strand shown. A digest of the protocol: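 Binding signal is defined as the fluorescence intensity of each feature in arbitrary units, read on an Axon 4000B scanner. Transcription factors with N-terminal polyhistidine and DsRed fusions came from E. coli BL21-CodonPlus and were purified on Ni–NTA. They were incubated at 200 nM for 1 h at 25 °C on a custom Agilent array that had been made double-stranded with Cy5-dUTP, with 50 µM zinc acetate present, and the array was washed.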
As to “CGCGGCGGCGGCGGCGCGAAGGCACGTGGCACGGCGCCGCCGGAGTCACCTAGTGCAG”, the binding signal is 3420 fluorescence intensity (a.u.).
In the case of “ACAGTAGCACCGGAAAGCTGCATGTGAAGTCTAGTCAACGCGGAGTCACCTAGTGCAG”, the binding signal is 4250 fluorescence intensity (a.u.).
For “CGTCCGGCGTCGGCGTGGACGGGTCGGCGCGGCGCCCCACCGGAGTCACCTAGTGCAG”, the binding signal was 3650 fluorescence intensity (a.u.).
In the case of “ATCAGCAAGAATGCGAGGGAGACGGCGGAGAGCTCGGGAACGGAGTCACCTAGTGCAG”, the binding signal is 43000 fluorescence intensity (a.u.).
As to “GATTAATACGACTACTGTCATACGTACTGTACATGTCATGCGGAGTCACCTAGTGCAG”, the binding signal is 3720 fluorescence intensity (a.u.).
Regarding “TGAGCTGCTTTTACACGTTGCTTTATTGACACTTGTTCACCGGAGTCACCTAGTGCAG”, the binding signal was 45500 fluorescence intensity (a.u.).
Take “TAGCTCGTACTCCTACATCGTAGCCACCGCGCCTCCCATGCGGAGTCACCTAGTGCAG”: the binding signal is 3640 fluorescence intensity (a.u.).
As to “AAAGTTTCATGCCTGAGATGTTATGTTACGTGTCTATCCACGGAGTCACCTAGTGCAG”, the binding signal is 7680 fluorescence intensity (a.u.).
As to “GGGCGGAGCTAGAATAAAATAAAGGAGGGTTCCACTCGTTCGGAGTCACCTAGTGCAG”, the binding signal is 23100 fluorescence intensity (a.u.).
On to “GTTAATTAATACTCTCCGTTTCATATTATAAGGCGTTTGACGGAGTCACCTAGTGCAG”, for which the binding signal was 26400 fluorescence intensity (a.u.).
In the case of “CGGAGTGGCCAGCGTGGTGACAAGCGCGACGTGGCGGCTTCGGAGTCACCTAGTGCAG” it was 6830 fluorescence intensity (a.u.); in that of “ATAAAGACCTAGTCAATGGAGTGCCACGTAGGCACCACGTCGGAGTCACCTAGTGCAG”, 39000 fluorescence intensity (a.u.).
In the case of “TACCTCTTCAGTACAGCTGCAGCTGCTGACTGCTCACTACCGGAGTCACCTAGTGCAG” it was 4340 fluorescence intensity (a.u.).
Take “ACGTACGTGTGCGTATCCGACAAGTCCCACGACGTGGCAACGGAGTCACCTAGTGCAG”: the binding signal was 4960 fluorescence intensity (a.u.).
“ATTATGAGCCATGATTCTCTCATCATGCAATGTCCCAGCACGGAGTCACCTAGTGCAG”: the binding signal is 22100 fluorescence intensity (a.u.).
On to “TTAGCAACCTATCGTCATAGAGAGACCCAATGAACCCTTGCGGAGTCACCTAGTGCAG”, for which the binding signal is 3860 fluorescence intensity (a.u.).
With “ATCGTCGCGGGGCCGCCGACGGCGCGCGGTGTGGCCGACGCGGAGTCACCTAGTGCAG”, the binding signal is 6480 fluorescence intensity (a.u.).
Consider “TAATCCAGTACTACTTGCTGTGACAGTGTGATGTGCTTGTCGGAGTCACCTAGTGCAG”, for which the binding signal is 3540 fluorescence intensity (a.u.).
In the case of “ACGGATTCCTGTTAATAGAGTGTTTCCGTAATATGTGGCACGGAGTCACCTAGTGCAG”, the binding signal was 3820 fluorescence intensity (a.u.).
Regarding “GCGCGCGCGGCGTTCGGGAGGAAGCGGAAGAGCGCGCCGGCGGAGTCACCTAGTGCAG”, the binding signal was 47000 fluorescence intensity (a.u.).
As for “ACAGGAGCACCATCAACAGCTGACAACTTGGCATTGGTATCGGAGTCACCTAGTGCAG”, the binding signal is 3680 fluorescence intensity (a.u.).
With “GCGCAGGCAACCACCCCACCCTTCTTCTCGAAACCTCTTCCGGAGTCACCTAGTGCAG”, the binding signal is 3290 fluorescence intensity (a.u.).
“AAAGAACGCAGCCTTAGAAGGAGACAGCTCATGGAGCAAGCGGAGTCACCTAGTGCAG”: the binding signal was 5000 fluorescence intensity (a.u.).
“CGGATTCTCGTCGGCTTCGGCGACCGGAAGAGGAGAGGAGCGGAGTCACCTAGTGCAG”: the binding signal was 3230 fluorescence intensity (a.u.).
In the case of “TCAGAATGCGTGTGATGTAAAAGTTCGAGAAGACTTTGTTCGGAGTCACCTAGTGCAG” it was 3210 fluorescence intensity (a.u.); in that of “CTTCACCGGCGGCGAGGAGCACGTCACCGGCGGCGAGCACCGGAGTCACCTAGTGCAG”, 4120 fluorescence intensity (a.u.); in that of “GAGTTGTCAAGGGATGTCATCCCGACGTCAACACGATGGCCGGAGTCACCTAGTGCAG”, 4620 fluorescence intensity (a.u.).
The figure for “TGGAGAGGGAACCAACAACAAACAACCAGCTGCCTCGCCGCGGAGTCACCTAGTGCAG” is 47200 fluorescence intensity (a.u.).
Consider “GTCCGTCTTGTTTTCTCCTGCGTCACAATTGTCCCGTATTCGGAGTCACCTAGTGCAG”, for which the binding signal is 4280 fluorescence intensity (a.u.).
“AGAATCGCTTATATTATGGGACGGACGTAACATATAGAAGCGGAGTCACCTAGTGCAG”: the binding signal is 41100 fluorescence intensity (a.u.).
In the case of “GGCTCAAAAGATTCATCTCGCGATTTCCATACAAACTGTACGGAGTCACCTAGTGCAG”, the binding signal is 46300 fluorescence intensity (a.u.).
For the sequence “TTCGCTGACACGCCCCGTCCACTCTTGTCCACGCTGCGCCCGGAGTCACCTAGTGCAG”, the binding signal is 3380 fluorescence intensity (a.u.).
As to “GTATGGGTTCGAGGAGTGATGTGGTGATGGGCAAACCCATCGGAGTCACCTAGTGCAG”, the binding signal is 3300 fluorescence intensity (a.u.).
With “TTTATCTAATTAAAATATATTTATAGCTGACTAATAGTCTCGGAGTCACCTAGTGCAG”, the binding signal was 3480 fluorescence intensity (a.u.).
On to “TTTAGTGGCAGTCTTATAATAACGATTCAAAATAGTGGCACGGAGTCACCTAGTGCAG”, for which the binding signal is 3190 fluorescence intensity (a.u.).
In the case of “TTTTAGGTAGAATGGTCCTGTTGGATCATCATATCAATGACGGAGTCACCTAGTGCAG” it was 43400 fluorescence intensity (a.u.); in that of “ATGCAGCCACACGGATGTTGGACGTCATTGTCTATAGTGTCGGAGTCACCTAGTGCAG”, 4580 fluorescence intensity (a.u.).
“TTGTCGCAGGTTGCTGACTGTTCCTCGAGGGAGTTCTCGGCGGAGTCACCTAGTGCAG”: the binding signal was 6980 fluorescence intensity (a.u.).
On to “ATGGCTGTTGATTTTAATAGTGCAGGAGTGGTTTATAGCTCGGAGTCACCTAGTGCAG”, for which the binding signal was 4220 fluorescence intensity (a.u.).
Regarding “CAAATCAAATTACCACATAAGCACCACGTCAATGCCACGTCGGAGTCACCTAGTGCAG”, the binding signal is 22200 fluorescence intensity (a.u.).
Consider “TGGCTTCACTTGCAACGGTACAAGAACCACCATCACTTCCCGGAGTCACCTAGTGCAG”, for which the binding signal is 40100 fluorescence intensity (a.u.).
As to “GGAGGGTGGGGTAGGAGAGGATGCGGCGGGCGCCATGGCTCGGAGTCACCTAGTGCAG”, the binding signal was 3450 fluorescence intensity (a.u.).

Values taken from publication PMC7819943, “Rice protein-binding microarrays: a tool to detect cis-acting elements near promoter regions in rice”.
